The values below come from PubChem BioAssay AID623994 (NMMLSC, 2012).

Measured potencies and affinities stand elsewhere. The source made the active and inactive calls.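 Rule for the calls: active = compounds whose fitted concentration for half the maximal dye retention is below 100 µM; inactive = the rest.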

Sequence of Multidrug resistance protein CDR2 (Candida albicans (strain SC5314 / ATCC MYA-2876)) (P78595 whole entry, looked up): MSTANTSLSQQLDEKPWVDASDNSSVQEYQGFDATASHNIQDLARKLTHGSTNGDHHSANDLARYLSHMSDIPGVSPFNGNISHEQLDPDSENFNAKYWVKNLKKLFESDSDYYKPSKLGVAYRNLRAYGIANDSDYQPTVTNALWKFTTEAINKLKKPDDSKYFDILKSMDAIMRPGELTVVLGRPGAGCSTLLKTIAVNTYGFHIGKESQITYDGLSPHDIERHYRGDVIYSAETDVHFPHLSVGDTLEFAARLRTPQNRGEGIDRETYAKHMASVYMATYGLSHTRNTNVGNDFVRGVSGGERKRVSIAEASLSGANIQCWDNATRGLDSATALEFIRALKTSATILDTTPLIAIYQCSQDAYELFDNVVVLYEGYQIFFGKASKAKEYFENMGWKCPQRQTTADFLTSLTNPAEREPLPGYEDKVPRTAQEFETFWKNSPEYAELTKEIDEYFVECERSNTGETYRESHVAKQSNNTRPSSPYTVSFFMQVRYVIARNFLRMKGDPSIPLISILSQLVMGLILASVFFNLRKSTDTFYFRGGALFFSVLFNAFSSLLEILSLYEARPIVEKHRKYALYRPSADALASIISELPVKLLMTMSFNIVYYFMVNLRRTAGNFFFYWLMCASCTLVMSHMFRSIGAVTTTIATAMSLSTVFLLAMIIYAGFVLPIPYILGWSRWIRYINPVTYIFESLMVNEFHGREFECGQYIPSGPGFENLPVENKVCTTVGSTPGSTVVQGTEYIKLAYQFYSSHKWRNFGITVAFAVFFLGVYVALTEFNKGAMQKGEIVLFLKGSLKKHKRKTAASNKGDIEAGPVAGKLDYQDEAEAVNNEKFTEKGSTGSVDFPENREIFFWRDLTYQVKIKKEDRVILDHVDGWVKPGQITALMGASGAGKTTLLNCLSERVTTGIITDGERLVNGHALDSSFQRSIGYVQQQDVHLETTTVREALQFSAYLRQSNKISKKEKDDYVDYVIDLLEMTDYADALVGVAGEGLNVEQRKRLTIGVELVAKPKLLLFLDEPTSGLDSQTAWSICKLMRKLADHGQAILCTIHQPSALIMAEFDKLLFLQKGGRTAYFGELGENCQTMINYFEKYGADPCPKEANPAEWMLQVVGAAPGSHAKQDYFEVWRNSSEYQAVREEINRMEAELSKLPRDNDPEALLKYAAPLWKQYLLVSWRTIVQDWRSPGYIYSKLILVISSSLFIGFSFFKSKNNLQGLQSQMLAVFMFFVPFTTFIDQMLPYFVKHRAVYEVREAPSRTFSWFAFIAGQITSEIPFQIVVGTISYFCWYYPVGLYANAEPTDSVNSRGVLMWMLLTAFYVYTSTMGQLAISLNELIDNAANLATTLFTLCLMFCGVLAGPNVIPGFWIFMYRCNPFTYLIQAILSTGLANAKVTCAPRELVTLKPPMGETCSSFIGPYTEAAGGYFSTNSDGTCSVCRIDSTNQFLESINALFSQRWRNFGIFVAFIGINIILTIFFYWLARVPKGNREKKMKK

This assay concerns the target Multidrug resistance protein CDR2 (Candida albicans (strain SC5314 / ATCC MYA-2876)) (UniProt P78595). Put plainly: CaCDR2 efflux pump inhibitors in yeast, dose response, S. cerevisiae AD1-8u, singleplex, Cherry Pick2 set (AID 623994). The conditions noted are these: S. cerevisiae AD1-8u expressing CaCDR2, Nile Red efflux; series mostly up to 100 µM.
Turning to `Cc1ccc2c(c1)[C@H]1[C@H](CO2)[C@H](c2ccccc2)[C@]2(C)C(=O)Nc3cc(F)c(F)cc3C(=O)N12`, the compound was classed as inactive.
For `NS(=O)(=O)c1ccc(N2N=C(c3ccccc3)CC2c2ccc(Br)cc2)cc1` (centres undefined) the value was “inactive”; for `Cc1cccc2sc(N(CCCN(C)C)C(=O)c3ccc(Cl)s3)nc12`, “inactive”; for `O=C(C1CCCN(c2ncnc3c2nc2n3CCCCC2)C1)N1CCN(c2ccccc2F)CC1` (centres undefined), “inactive”.
For `O=C(Nc1ccccc1)C1=C[C@@H](c2ccc(Br)cc2)C[C@@H](OCCCCO)O1` the value was “inactive”; for `COc1ccc(C(=O)NC2CC(C)(C)Cc3c2cnn3-c2ccccc2)c(OC)c1` (centres undefined), “inactive”; for `COc1ccc(O)c(C(=O)c2cnc3c(c2)CN(C)C(=O)N3)c1`, “inactive”.
Next, `COc1ccccc1C(=O)OCCc1ccccc1`: “inactive”.
Consider `O=C1C(Cc2ccccc2)Nc2ncnc(N3CCN(c4ccccc4)CC3)c2N1Cc1ccccc1` (centres undefined), for which the result was inactive.
Next, `Cc1ccc(O)c(C(=O)c2cnc3c(c2)CN(CCC(C)C)C(=O)N3)c1`: “inactive”; `COc1ccc(-c2c[n+](CC(=O)N3c4ccccc4Sc4ccccc43)c3n2CCC3)cc1`: “inactive”.
For `Cc1ccc(-c2c[n+](CC(=O)N3c4ccccc4Sc4ccccc43)c3n2CCC3)cc1` the value was “inactive”; for `CC(C)C(=O)N1CCN(c2ccccc2NC(=O)c2ccc3c(c2)OCCO3)CC1`, “inactive”.
Next, `Cc1ccc(C2CC(c3ccccc3)=NN2c2ccc(S(N)(=O)=O)cc2)cc1` (centres undefined): “inactive”.
With `CCN(CC)CCC(c1ccc(N(C)C)cc1)c1c(OC)cc(OC)c2ccc(=O)oc12` (centres undefined), the compound was called inactive.
For the compound `Cc1ccc(CNC(=O)C2CCC(CNc3nc(=S)[nH]c4ccccc34)CC2)cc1` (centres undefined), the outcome was inactive.
Next, `O=C(C[n+]1cc(-c2ccccc2)n2c1CCC2)N1c2ccccc2Sc2ccccc21`: “inactive”.
For `COc1ncccc1C(=O)NC1CCCc2c1cnn2-c1cc(C)cc(C)c1` (centres undefined) the value was “inactive”; for `COc1ccc(S(=O)(=O)N(C)C[C@H]2Oc3c(NC(=O)NC4CCCCC4)cccc3C(=O)N([C@H](C)CO)C[C@@H]2C)cc1`, “inactive”.
For the compound `O=C(NC1CCCc2c1cnn2-c1ccccc1F)c1ccccn1` (centres undefined), the compound was called inactive.
Next, `CCCCN1Cc2cc(C(=O)c3cc(F)ccc3O)cnc2NC1=O`: “inactive”.
Next, `CC(C)C(=O)N1CCC2(CC1)Oc1ccc(Cl)cc1C(=O)C21CC(c2ccc(Cl)cc2)=NO1` (centres undefined): “inactive”; `Cc1cc(C)c2sc(N(CCCN(C)C)C(=O)c3ccc(Br)s3)nc2c1`: “inactive”.
For `COc1ccc(C(=O)OCCc2ccc(O)cc2)cc1` the value was “inactive”.
Turning to `C[C@@]12C(=O)Nc3cc(F)c(F)cc3C(=O)N1[C@H]1c3cc(Cl)ccc3OC[C@@H]1[C@@H]2c1ccccc1`, the outcome was inactive.
With `OCCN1CCN(CC/C=C2/c3ccccc3Sc3ccc(C(F)(F)F)cc32)CC1`, the call was inactive.
For the compound `O=C(Nc1ccccc1)C1=C[C@@H](c2ccc(C(F)(F)F)cc2)C[C@@H](OCCCCO)O1`, the call was inactive.
Next, `Cc1noc(C)c1C(=O)N1CCC2(CC1)Oc1ccc(F)cc1C(=O)C21CC(c2ccc(Cl)cc2)=NO1` (centres undefined): “inactive”; `CCOc1cccc2sc(NC(=O)c3ccc(Br)s3)nc12`: “inactive”.
